Screening data from PubChem BioAssay.
Only some compounds are listed: those with a hit (about 19% of all), similar ones and a draw of the others.
IL1B secr inh: blocks inflammasome-driven IL-1 beta release; AID 743279; 360,000 tested, 4.7% active; activity change, % at 57.5 µM; THP-1 LPS/ATP IL-1B secretion, AlphaLISA, 16 h; stronger effect = lower value; in the data active = activity change below about -50%; inconclusive = mostly about -30% to -49%
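THP-1 cells pretreated 1 hr with compounds (up to 57.5 uM final), then stimulated with LPS (250 ng/mL final) plus ATP (1.25 mM final); secreted IL-1B measured by AlphaLISA after 16 hr, decreased signal indicating inhibition.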
Giardia killer: kills Giardia lamblia. 340,000 tested, 0.15% active. activity change, % at 7.66 µM, hits read low. AID 540267. Giardia lamblia trophozoite viability; in the data active = activity change below about -80%; inconclusive = between about -30% and that limit;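 also: parasites exposed to compound for two days anaerobically before the ATP read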
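Each well holds 100 Giardia trophozoites and compound. After two days (48 hrs) at 37 deg C in anaerobic conditions, ATP is quantified by luminescence.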
DT40 TDP1 no CPT: qHTS for Inhibitors of human tyrosyl-DNA phosphodiesterase 1 (TDP1): qHTS in cells in absence of CPT | DT40 Tdp1-/- hTDP1 cells, no CPT, ATP luminescence, 48 h | Potency, µM (highest dose often 46.2 µM), inactives show at the highest dose activity change, negative = growth inhibition, usual class: inhibitors | 420,000 tested, 15% active | AID 686978, 2013; also: potency is read from the fitted curve at half-maximal effect; nearly all actives have a fitted effect of over 55% in size
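Seeded 400 DT40-hTDP1 cells/well (vehicle DMSO, no 20 nM CPT); pinned compounds; ≥48 hr at 37 °C; CellTiter-Glo luminescence as viability measure.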
TDP1 cell CPT: DT40-hTDP1 cell growth loss with CPT; chicken DT40 Tdp1-/-;hTDP1 cells + 20 nM CPT, ATP luminescence, 48 h; Potency, µM (doses to about 46.2 µM), inactives show top-dose activity change, negative = growth inhibition, usual class: inhibitors; 420,000 tested, 12% active; also: potency is read from the fitted curve at half-maximal effect; nearly all actives have a fitted effect of over 55% in size
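Chicken DT40 Tdp1-/- cells complemented with human TDP1, 400 cells/well, exposed to compounds plus 20 nM camptothecin for at least 48 h at 37 C; viability read as ATP content by CellTiter-Glo luminescence.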
TDP1 block: inhibitors of human tyrosyl-DNA phosphodiesterase TDP1. Q9NUW8. Potency, µM (titrated, usually from 130 µM), for the others: at the highest dose activity change, negative = inhibition, hits mostly inhibitors. 350,000 tested, 0.28% active. recombinant TDP1, AlphaScreen DNA substrate cleavage; also: potency is read from the fitted curve at half-maximal effect; nearly all actives have a fitted effect of over 40% in size
Target sequence (Q9NUW8 whole entry, looked up): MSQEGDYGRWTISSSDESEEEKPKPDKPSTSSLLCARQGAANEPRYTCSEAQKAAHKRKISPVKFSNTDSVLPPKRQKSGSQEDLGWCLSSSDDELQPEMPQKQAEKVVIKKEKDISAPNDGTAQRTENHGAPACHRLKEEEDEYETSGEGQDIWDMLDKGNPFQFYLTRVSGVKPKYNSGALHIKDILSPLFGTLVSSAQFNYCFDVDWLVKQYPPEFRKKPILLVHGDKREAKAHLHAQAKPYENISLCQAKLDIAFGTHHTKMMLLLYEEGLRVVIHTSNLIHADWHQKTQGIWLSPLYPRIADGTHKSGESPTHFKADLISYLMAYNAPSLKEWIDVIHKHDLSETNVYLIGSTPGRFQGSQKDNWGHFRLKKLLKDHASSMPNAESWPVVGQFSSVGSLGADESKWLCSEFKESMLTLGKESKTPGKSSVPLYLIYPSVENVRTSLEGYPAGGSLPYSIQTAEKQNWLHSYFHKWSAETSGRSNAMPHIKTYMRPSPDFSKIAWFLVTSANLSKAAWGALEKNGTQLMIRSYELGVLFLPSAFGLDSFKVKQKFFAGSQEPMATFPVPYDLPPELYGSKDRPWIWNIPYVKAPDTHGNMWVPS
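Compounds were preincubated with Tdp1 (1 nM final) for 15 min at room temperature before substrate (15 nM final) started a 5 min reaction; beads (10 ug/ml final) were then added for 10 min before AlphaScreen detection.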
ELG1 repair inh: inhibitors of ELG1-dependent DNA repair in HEK293T cells. AID 504467. HEK293T ELG1-luciferase reporter, luminescence, 16 h; DNA damage induced by 5-fluorouridine. 330,000 tested, 2.3% active. Potency, µM (series often up to 46.1 µM), for inactives: top-dose activity change, negative = inhibition, most hits filed as inhibitors; also: potency is read from the fitted curve at half-maximal effect; nearly all actives have a fitted effect of over 55% in size
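In this reporter screen, reduction of luminescence relative to DMSO vehicle indicated activity. Compounds and 5-fluorouridine were added together to 2,000 cells per well, incubated for 16 hr at 37 °C, then developed with ONE-Glo.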
The depositor's hits bear a star; [ ] = remark or other dose. Unless noted, calls follow the shape of the dose curve; as a rule, active = well fitted curve in the direction sought with a large enough effect; inconclusive = small, poorly fitted or top-dose-only effect, or another doubt; inactive = no such curve, though single readings can be large; an effect the other way counts as inactive or inconclusive. % is scaled to controls: 0 for no effect and ±100 for the full control effect.

Results for O=C(Nc1cnn(Cc2ccc(F)cc2)c1)c1noc2c1CCCC2 ?
IL1B secr inh: 22; Giardia killer: 10; DT40 TDP1 no CPT: inconclusive; TDP1 cell CPT: -6%; TDP1 block: 8%; ELG1 repair inh: 0.41µM*

How did O=C(COC(=O)c1c(Cl)ccc(Cl)c1Cl)NC(=O)NCc1ccccc1 do in these assays?
IL1B secr inh: 15; Giardia killer: -7; DT40 TDP1 no CPT: inconclusive; TDP1 cell CPT: inconclusive; TDP1 block: 4%; ELG1 repair inh: inconclusive

What do the screens show for `Cc1ccc2c(n1)sc1c(=O)n(-c3cccc(C(F)(F)F)c3)nnc12`?
DT40 TDP1 no CPT: inconclusive; TDP1 cell CPT: -17%; TDP1 block: 6%

How did Cc1cc(OCC(=O)Nc2sc3c(c2C#N)CC(C)(C)NC3(C)C)c(C(C)C)cc1Cl do in these assays?
IL1B secr inh: 7; Giardia killer: 10; DT40 TDP1 no CPT: 16µM*; TDP1 cell CPT: inconclusive; TDP1 block: 5%; ELG1 repair inh: -1%

What do the screens show for `Cc1cc(C)n2c(SCC(=O)Nc3ccc(F)cc3)nnc2n1`?
IL1B secr inh: inconclusive; Giardia killer: -11; DT40 TDP1 no CPT: -28%; TDP1 cell CPT: -18%; TDP1 block: 3%; ELG1 repair inh: -2%

How did Cc1ccc(Sc2c(CO)c(-c3ccccc3)nn2C)cc1 do in these assays?
IL1B secr inh: -11; Giardia killer: -5; DT40 TDP1 no CPT: 0.73µM*; TDP1 cell CPT: 1.2µM*; TDP1 block: 2%; ELG1 repair inh: inconclusive

Results for COc1cc(OC)c(OC)cc1CNC(=O)c1cccc(S(=O)(=O)N2CCc3ccccc3C2)c1 ?
IL1B secr inh: 9; Giardia killer: 2; DT40 TDP1 no CPT: 8.2µM*; TDP1 cell CPT: 13µM*; TDP1 block: 1%; ELG1 repair inh: inconclusive

How did O=C(CCc1ccccc1)Nc1ccccc1C(=O)NCc1ccco1 do in these assays?
IL1B secr inh: -10; Giardia killer: 6; DT40 TDP1 no CPT: inconclusive; TDP1 cell CPT: -28%; TDP1 block: 6%[56.1 µM]; ELG1 repair inh: inconclusive

Results for Cc1sc(NC(=O)c2ccco2)c(C(c2cccnc2)N2CCN(CCO)CC2)c1C (stereo unspecified) ?
IL1B secr inh: -12; Giardia killer: -1; DT40 TDP1 no CPT: 0%; TDP1 cell CPT: -29%; TDP1 block: 2%; ELG1 repair inh: -2%

How did CC1=C(C(=O)Nc2ccc(C)cc2C)C(c2ccc(O)cc2)n2nc(SCC(=O)c3ccc(C)cc3)nc2N1 (stereo unspecified) do in these assays?
DT40 TDP1 no CPT: -13%; TDP1 cell CPT: -20%; TDP1 block: -5%

Results for CCC1CCC2(CC1)NC(=O)N(CC(=O)N1CCc3ccccc31)C2=O (stereo unspecified) ?
IL1B secr inh: 2; Giardia killer: 11; DT40 TDP1 no CPT: inconclusive; TDP1 cell CPT: inconclusive; TDP1 block: 0%; ELG1 repair inh: -4%

How did O=C1c2c(O)cc(O)cc2O[C@H](c2ccc(O)c(O)c2)C1O (stereo partly specified) do in these assays?
TDP1 block: 4%

What do the screens show for `NC(=O)CC(NC(=O)c1ccccc1)c1ccc(N2CCN(c3ccccc3)CC2)c([N+](=O)[O-])c1` (stereo unspecified)?
IL1B secr inh: -10; Giardia killer: 24; DT40 TDP1 no CPT: 13µM*; TDP1 cell CPT: 21µM*; ELG1 repair inh: inconclusive

Results for O=C1[C@H](Cc2ccccc2)NCC=CC[C@H](c2ccco2)N1Cc1ccccc1 ?
IL1B secr inh: -11; Giardia killer: 3; DT40 TDP1 no CPT: inconclusive; TDP1 cell CPT: 21µM*

Results for CN(Cc1ccccc1)C(=O)[C@H](Cc1ccc2ccccc2c1)NC(=O)[C@@H]1CCCN1C(=O)Nc1ccccc1[N+](=O)[O-] ?
TDP1 block: 11%

How did Cc1ccc(C(=O)N2CCN(c3ccc(C(F)(F)F)cn3)CC2)c(C)c1 do in these assays?
IL1B secr inh: 8; Giardia killer: 4; DT40 TDP1 no CPT: 21µM*; TDP1 cell CPT: 16µM*; TDP1 block: 2%; ELG1 repair inh: -5%

What do the screens show for `Cc1ccccc1OCC(O)CNC1CCC(NCC(O)COc2ccccc2C)CC1` (stereo unspecified)?
IL1B secr inh: -98*; Giardia killer: -9; DT40 TDP1 no CPT: 2.3µM*; TDP1 cell CPT: 3.7µM*; ELG1 repair inh: inconclusive

What do the screens show for `CCCCc1nc2c(c3c1C[C@H](C)OC3)CN(S(=O)(=O)c1ccccc1C(=O)OC)CC2`?
TDP1 block: 8%[21 µM]

How did Cc1nc(N/N=C/c2ccccn2)sc1C do in these assays?
IL1B secr inh: -101*; Giardia killer: -15; DT40 TDP1 no CPT: 1.3µM*; TDP1 cell CPT: 1.3µM*; TDP1 block: 11%; ELG1 repair inh: inconclusive

What do the screens show for `CC/C(=N\Nc1ccnc2cc(Cl)ccc12)c1ccc(O)cc1`?
IL1B secr inh: -20; Giardia killer: 2; DT40 TDP1 no CPT: inconclusive; TDP1 cell CPT: inconclusive; ELG1 repair inh: -4%

Results for Cc1cc(-c2ccc(C)c(S(=O)(=O)N(C(C)C)C3CCCCC3)c2)on1 ?
DT40 TDP1 no CPT: inconclusive; TDP1 cell CPT: 21µM*; TDP1 block: -5%

What do the screens show for `COc1ccc(OCC(=O)NCC(c2ccc(OC)cc2)N2CCCCC2)cc1` (stereo unspecified)?
IL1B secr inh: 0; Giardia killer: 3; DT40 TDP1 no CPT: 6%; TDP1 cell CPT: -16%; TDP1 block: 2%; ELG1 repair inh: 16%

How did O=C(NNC(=O)c1cnccn1)c1ccc(Cl)cc1 do in these assays?
IL1B secr inh: 23; Giardia killer: -18; DT40 TDP1 no CPT: 15µM*; TDP1 cell CPT: inconclusive; TDP1 block: 9%; ELG1 repair inh: inconclusive

Results for O=C(C1=C(O)C(=O)N(CC2CCCO2)C1c1cccc(O)c1)c1ccco1 (stereo unspecified) ?
IL1B secr inh: 11; Giardia killer: 9; DT40 TDP1 no CPT: 3%; TDP1 cell CPT: 5%; ELG1 repair inh: -2%

What do the screens show for `O=[N+]([O-])c1cccc(Cl)c1N1CCOCC1`?
IL1B secr inh: 11; Giardia killer: -4; DT40 TDP1 no CPT: -26%; TDP1 cell CPT: inconclusive; TDP1 block: 1%; ELG1 repair inh: 18%

How did Cc1ccc(NC(=O)c2cc([N+](=O)[O-])ccc2NCc2cccnc2)cc1Cl do in these assays?
IL1B secr inh: -54*; Giardia killer: -23; DT40 TDP1 no CPT: inconclusive; TDP1 cell CPT: inconclusive; TDP1 block: 4%; ELG1 repair inh: inconclusive
